# Reference: PubChem BioAssay AID1259416 (Broad Institute, 2018)
# “And” between values parts separate entries of the source, which are not always exact repeats. Equal values may be shown once. The whole screen tested about 69,000 compounds, of which about 2,600 (3.8%) were called active. Cut-off read from the data, not from the text of the source: active = activity change below about -70% (passing the limit was not always enough); inconclusive = no clear call, values can overlap the other calls. The list comes from a sample in which actives are over-represented; it also holds similar structures and randomly drawn compounds.
# Assay: inhibitors of Toxoplasma growth in IFN-γ-primed hosts – cell-based, primary screen (AID 1259416);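 note: host cells are HeLa cells infected with Toxoplasma gondii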
# Conditions: Toxoplasma gondii growth in IFN-gamma-treated host cells; active compounds read low; concentration not given here
row,SMILES,"activity change, negative = inhibition"
1,COc1cc2c(cc1CNCC(=O)Nc1ccc(C)cc1C)OCCO2,-7.55% (inactive)
2,O=C(NCCc1csc(-c2ccccc2)n1)c1ccccc1F,455% (inactive)
3,O=S(=O)(NC[C@H]1[C@H](c2ccccc2)[C@H](CO)N1CC1CC1)c1ccccc1,14.7% (inactive)
4,Cc1ccc(CN2CCC3(CC2)CC(NC(=O)C2CC2)CCO3)cc1C (stereo unspecified),-5.15% (inactive)
5,CCOC(=O)c1c(C(F)(F)F)cc(-c2ccccc2)nc1C,12.4% (inactive)
6,COc1c(C)c2c(c(O)c1C/C=C(\C)CCC(=O)O)C(=O)OC2,-91.9% (active)
7,CC(C)n1cnc2c(N3CCOCC3)nc(C3CCN(Cc4cccnc4)CC3)cc21,1.27% (inactive)
8,Cc1noc(C)c1S(=O)(=O)Nc1ccc2c(c1)C(=O)N([C@@H](C)CO)C[C@H](C)[C@@H](CN(C)C(=O)Nc1cccc3ccccc13)OCCCC[C@H](C)O2,141% (inactive)
9,COCC1CN(c2ccc(C)nn2)Cc2cnn(C)c21 (stereo unspecified),-0.315% (inactive)
10,Cc1cnn(Cc2nc(-c3ccc(NC(=O)c4cc(F)ccc4F)cc3)oc2C)c1,-88.5% (active)
11,Nc1cc(C(F)(F)F)c(-c2cc(N3CCOCC3)nc(N3CCOCC3)n2)cn1,-74.6% (active)
12,CC1Cc2ccccc2N1C(=O)CN1C(=O)COc2ccc(C(=O)c3cccs3)cc21 (stereo unspecified),-43.3% (inactive)
13,CC(C)(C)CN1CC2CN(C(=O)Nc3ccccc3)CC21 (stereo unspecified),-37.8% (inactive)
14,CCS(=O)(=O)N1CCC2(CC1)Nc1ccc(C)c(C)c1-n1cccc12,28% (inactive)
15,OC(Cn1cnc(-c2ccccc2)c1-c1ccccc1)Cn1c2ccccc2c2ccccc21 (stereo unspecified),-85.9% (active)
16,COc1c(C)cnc(CN(C)C(=O)c2cnn3cc(C)cnc23)c1C,-3.21% (inactive)
17,COCC(=O)Nc1ccc(-c2nc(Cn3nc(C)cc3C)c(C)o2)cc1,-41.3% (inactive)
18,CCc1cccc(NC(=O)c2c(O)c3cccnc3n(-c3cccc(F)c3)c2=O)c1,-96.6% (active)
19,O=C(CC1Nc2c3ccccc3nc(=S)n2C1=O)N1CCN(c2ccc(Cl)cc2)CC1 (stereo unspecified),-16.2% (inactive)
20,COc1ccc(NS(=O)(=O)c2cc3c4c(c2)CCC(=O)N4CCC3)cc1OC,2.51% (inactive)
21,O=C(Nc1ccc(F)cc1F)c1c(O)c2ccccc2n(-c2ccccc2)c1=O,24% (inactive)
22,COc1ccccc1NC(=O)Cn1ncc2c(N3CCN(c4ccccc4)CC3)ncnc21,74% (inactive)
23,Cc1nn(C)c(C)c1CCC(=O)NCc1ccccc1-n1ccnc1C,-6.3% (inactive)

row,SMILES,"activity change, negative = inhibition"
1,CCOC(=O)c1nc(N2CCC(c3ccccc3)C2)c2ccccc2n1 (stereo unspecified),11.8% (inactive)
2,Cc1cccc(Cl)c1NC(=O)N1CCN(CC(C)C)C(=O)C1C (stereo unspecified),-2.03% (inactive)
3,N#Cc1ccccc1SCc1ccccc1,27% (inactive)
4,C[C@H]1CN([C@@H](C)CO)C(=O)CCCn2cc(nn2)CO[C@@H]1CN(C)S(=O)(=O)c1cccc(C#N)c1,24.6% (inactive)
5,CCC(NC(=O)CCNC(=O)c1ccccc1F)c1cccs1 (stereo unspecified),98.8% (inactive)
6,C[C@@H]1CN([C@H](C)CO)C(=O)c2cccc(NC(=O)NC3CCCCC3)c2O[C@H]1CN(C)Cc1ccc(C(F)(F)F)cc1,-74.3% (active)
7,Cc1cccc(C2c3[nH]c4ccccc4c3CCN2C(=O)C(=O)CCc2ccccc2)n1 (stereo unspecified),-13.8% (inactive)
8,CCCCCC(O)c1cccc(OCc2ccc3ccccc3n2)c1 (stereo unspecified),74.5% (inactive) and 28.6% (inactive)
9,CC(=O)Nc1ccc(Nc2nc(-c3nnc(-c4cccc(C)c4)o3)nc3ccccc23)cc1,494% (inactive)
10,Cn1cc(CN2CCc3ncnc(-c4ccccc4)c3CC2)cn1,-8.43% (inactive)
11,Cc1ccc(C(=O)N2CC[C@H]3[C@@H]2CCN3c2nncs2)o1,17.4% (inactive)
12,COc1ccccc1CN1[C@@H]2CNC[C@H]1C2c1ccc(-c2cccc(C#N)c2)cc1 (stereo partly specified),-25.9% (inactive) and -32% (inactive)
13,COC(=O)c1cc2n(n1)CCCN(C(=O)COc1ncnc3ccccc13)C2,2.6% (inactive)
14,CC(C)c1cc(C2CCN(C(=O)Cc3c[nH]c4ccccc34)CC2)[nH]n1,5.9% (inactive)
15,O=S(=O)(CCSCc1ccc(Cl)cc1)CCSCc1ccc(Cl)cc1,-10% (inactive)
16,COc1ccc(-c2nc3ccccc3n2-c2cc(C(C)(C)C)c(O)c(C(C)(C)C)c2)cc1,-86.1% (active)
17,C=CC(=O)Nc1ccc2c(c1)CCC(=O)N2CC,-3.01% (inactive)
18,COc1ccccc1-c1nc(Cc2noc(-c3cccnc3)n2)c(C)o1,-62.2% (inactive)
19,Cc1cc(C)cc(NC(=O)N2CCC3(CC2)Nc2ccccc2-n2cccc23)c1,295% (inactive)
20,C=CCN(Cc1ccccc1Cl)C(=O)c1ccc(CN(C)C)o1,-46.3% (inactive)
21,CO[C@@H]1CCN(C(=O)c2ccnn2C)[C@H]2CN(CC3CC3)C[C@@H]12,33.7% (inactive)
22,CC1CCN(c2cncnc2-n2cc(NC(=O)CC3CCCCC3)cn2)CC1,-88.5% (active)
23,COc1ccc(-c2nc(C)c(CCNS(=O)(=O)c3ccccc3)s2)cc1OC,132% (inactive)

row,SMILES,"activity change, negative = inhibition"
1,O=C(COc1ccc(C(=O)c2ccccc2)cc1)NC1CCN(Cc2ccccc2)CC1,25.7% (inactive)
2,Cc1nn(-c2ccccc2)c(C)c1CCC(=O)Nc1nc(C(C)C)cs1,-0.863% (inactive)
3,Cc1ccc(Nc2nc(-c3nnc(-c4cccc(C)c4)o3)nc3ccccc23)cc1,96.2% (inactive)
4,O=C(Nc1ccc(F)cc1F)N1CCCN(CCOc2ccccc2)CC1,8.95% (inactive)
5,c1cnc2c(-c3cc(N4CCOCC4)ncn3)cccc2c1,12.9% (inactive)
6,COc1ccc2cc(-c3ccccc3NC(=O)CN)ccc2c1,70.1% (inactive)
7,CCOc1cccc(CC(=O)N2CCc3c([nH]c4ccccc34)C2c2ccc(F)cc2)c1OCC (stereo unspecified),-74.9% (active)
8,Cc1nn(Cc2nc(-c3ccc(NC(=O)C4CCCO4)cc3)oc2C)c(C)c1C (stereo unspecified),33.9% (inactive)
9,Nc1cc(N2C[C@H]3CC=CC[C@H]3C2)nc(N2CCOCC2)n1,14.9% (inactive)
10,O=C(CCCn1cnnn1)N1CCc2onc(-c3cccc(F)c3)c2C1,-6.14% (inactive)
11,Cc1nc(C)n(C(=O)N2CCOCC2)n1,-8.09% (inactive)
12,O=C1c2ccccc2C(=O)C1c1ccccc1,-11.2% (inactive) and 19.1% (inactive)
13,C[C@@H]1CN([C@@H](C)CO)C(=O)CCCn2cc(nn2)CO[C@H]1CN(C)S(=O)(=O)c1ccc(-n2cccn2)cc1,-114% (active)
14,O=S(=O)(c1ccc(F)c(F)c1)N1CCC2(CC1)Nc1ccc(Cl)cc1-n1cccc12,17.6% (inactive)
15,CC(C)c1cc(CN(C)C(=O)c2ccc(C#CC(C)(C)O)o2)on1,1.77% (inactive)
16,Cc1ccc2c(c1)C1CN(C)CCC1N2S(=O)(=O)c1ccc(Oc2ccc([N+](=O)[O-])cc2)cc1 (stereo unspecified),-88.8% (active)
17,O=C(CN1CCN(c2ccccn2)CC1)Nc1ccc(Br)cc1,-9% (inactive)
18,Cc1nn(CC(=O)N(C)Cc2ccccc2)c(=O)c2nc(-c3ccccc3)sc12,-55.4% (inactive)
19,COCCC(=O)N1CCN(CC2CC2)c2nc(C)ccc2C1,-15.5% (inactive)
20,COc1cccc(OCC(=O)NCCc2sc(-c3cccc(F)c3)nc2C)c1,11.4% (inactive)
21,Cc1cc(C(=O)N2CCC3(CC2)CNC(=O)O3)c2ccc(F)cc2n1,0.544% (inactive)
22,CCC[C@H](NC(=O)/C(C#N)=C/c1cccc(Br)n1)c1ccccc1,-72.2% (active)
23,Cn1ccnc1-c1ccc(N2CCCC(OCc3cccnc3)C2)nn1 (stereo unspecified),-19% (inactive)

row,SMILES,"activity change, negative = inhibition"
1,C[C@@H]1CN([C@H](C)CO)C(=O)c2cc(NS(=O)(=O)c3ccccc3)ccc2O[C@@H](C)CCCCO[C@H]1CN(C)C(=O)C1CCCCC1,-116% (active)
2,Cc1cc(C)nc(N2CCN(c3c4c(nc5c(-c6ccccc6)c(C)nn35)CCC4)CC2)n1,-75.6% (active)
3,CNC(=O)c1sc2ccccc2c1C1CCC(CNS(=O)(=O)c2cnn(C)c2)CC1 (stereo unspecified),-10.6% (inactive)
4,CC(C)(O)c1cn(C2CCN(C(=O)CCc3ccncc3)CC2)nn1,5.1% (inactive)
5,O=C(CCc1nc(-c2ccccn2)no1)N1CCC(CCc2ccccc2F)CC1,18.8% (inactive)
6,O=C(CCn1nnc2ccccc21)N1CCCC(c2ccn[nH]2)C1 (stereo unspecified),2.46% (inactive)
7,O=C(CN1CCCC1=O)N1CCCC2(C=Cc3ccccc3O2)CC1 (stereo unspecified),-13.8% (inactive)
8,COCCn1cc(-c2nc(C(=O)NCCc3cccnc3)c3ccccn23)nc1C,-8.4% (inactive)
9,Cc1nn(C)c(C)c1CCC(=O)N[C@H]1CCC(=O)NC1c1cccnc1 (stereo partly specified),85.1% (inactive)
10,Clc1ccc(-c2noc3c2CN(CCn2cc(Cl)cn2)CC3)cc1,-72.1% (active)
11,CCOC(=O)c1cccnc1-c1ccc(OC)nc1,14.5% (inactive)
12,Cc1ccc(NC(=O)CN2C(=O)CCc3cc(S(=O)(=O)N4CCCCC4C)ccc32)cc1N(C)C (stereo unspecified),-103% (active)
13,O=C(NC1CC1)c1cc2n(n1)CCN(C(=O)CCn1nnc3ccccc31)C2,-45.8% (inactive)
14,O=C(c1cc(COc2c(F)cccc2F)on1)N1CCCC1c1ccco1 (stereo unspecified),1.77% (inactive)
15,CN(CC1Cc2ccccc2O1)S(=O)(=O)NCc1ccccc1 (stereo unspecified),0.376% (inactive)
16,CC1(C)[C@]2(C(=O)NCCCc3nc4ccccc4o3)CC[C@@]1(C)OC2=O,4.16% (inactive)
17,O=C(c1cccc(Cl)c1)N1CCC2(CC1)Nc1cc(F)ccc1-n1cccc12,50.9% (inactive)
18,CCOc1ccc(C2c3[nH]c4ccccc4c3CCN2C(=O)C2CC2)cc1 (stereo unspecified),-34.9% (inactive)
19,CS(=O)(=O)N1CCO[C@H]2[C@@H](OCc3cccnc3)CC[C@H]21,37.3% (inactive)
20,C[C@@H]1CN([C@@H](C)CO)S(=O)(=O)c2ccc(C#Cc3cccc(F)c3)cc2O[C@H]1CN(C)S(=O)(=O)c1cn(C)cn1,-31.1% (inactive)
21,COCC1CCN(c2nc(C(C)(C)C)nc3c2cnn3C)C1 (stereo unspecified),-12.1% (inactive)
22,CC[C@H]1CN(C(=O)CCc2cnccn2)CC[C@@]1(C)O,-44.1% (inactive)
